Results: paper PMC4336329 (PLoS ONE, 2015)
Hit rate of the full screen: of about 310,000 compounds, about 14,000 (4.5%) showed an effect of 50% or more. Effects have a minus sign here. The list comes from a sample in which strong results are over-represented; it also holds similar structures and randomly drawn compounds.

target: human ether-à-go-go-related gene (hERG) potassium channel (human, UniProt Q12809); assay: primary screen, population patch clamp on CHO cells stably expressing hERG; higher = less effect of the substance
Sequence (Q12809 whole entry, looked up): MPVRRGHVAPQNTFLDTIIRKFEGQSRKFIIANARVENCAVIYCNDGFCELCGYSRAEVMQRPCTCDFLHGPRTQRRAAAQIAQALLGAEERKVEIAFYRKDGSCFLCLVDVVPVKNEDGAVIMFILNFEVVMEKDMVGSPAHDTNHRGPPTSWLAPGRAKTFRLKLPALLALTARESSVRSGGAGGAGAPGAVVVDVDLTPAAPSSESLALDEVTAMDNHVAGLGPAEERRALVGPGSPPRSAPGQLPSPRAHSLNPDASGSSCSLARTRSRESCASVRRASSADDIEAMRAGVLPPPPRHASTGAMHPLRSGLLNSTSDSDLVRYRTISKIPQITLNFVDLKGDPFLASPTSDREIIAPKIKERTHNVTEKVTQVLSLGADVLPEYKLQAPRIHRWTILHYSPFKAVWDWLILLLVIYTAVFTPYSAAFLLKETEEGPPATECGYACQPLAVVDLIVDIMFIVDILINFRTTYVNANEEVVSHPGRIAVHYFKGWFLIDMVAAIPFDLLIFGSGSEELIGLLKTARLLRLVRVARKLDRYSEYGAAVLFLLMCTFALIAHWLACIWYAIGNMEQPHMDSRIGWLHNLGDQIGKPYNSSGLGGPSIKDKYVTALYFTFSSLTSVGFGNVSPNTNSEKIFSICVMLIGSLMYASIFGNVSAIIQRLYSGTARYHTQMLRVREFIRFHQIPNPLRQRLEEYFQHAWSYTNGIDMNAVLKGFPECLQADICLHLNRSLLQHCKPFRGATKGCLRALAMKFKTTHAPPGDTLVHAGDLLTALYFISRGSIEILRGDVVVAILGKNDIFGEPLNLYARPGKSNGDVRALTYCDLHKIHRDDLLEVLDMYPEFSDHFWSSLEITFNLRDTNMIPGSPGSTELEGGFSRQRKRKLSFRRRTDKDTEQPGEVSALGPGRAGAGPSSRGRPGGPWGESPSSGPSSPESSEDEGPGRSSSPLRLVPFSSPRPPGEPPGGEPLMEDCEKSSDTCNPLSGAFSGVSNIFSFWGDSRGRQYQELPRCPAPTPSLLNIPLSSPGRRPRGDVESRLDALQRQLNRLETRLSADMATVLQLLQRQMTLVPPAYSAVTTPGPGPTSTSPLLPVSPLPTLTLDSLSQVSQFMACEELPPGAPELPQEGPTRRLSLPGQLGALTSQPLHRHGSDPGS
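Note: peak tail current of the secondary pulse compared with the same well before compound.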

`COc1ccc(OC)c(C(c2nnnn2C2CCCC2)N2CCc3ccccc3C2)c1` (stereo not shown) was tested. Which “hERG current change (%, negative = inhibition) at 10uM” value did it give?
The value was -11.1%.

How did the “hERG current change (%, negative = inhibition) at 10uM” value turn out when `COCCN=c1scc(-c2ccccc2)n1/N=C/c1c[nH]c2ccccc12` was run?
Its value is 18.7%.

`N#Cc1nc(-c2ccc(OCc3ccccc3)cc2)oc1N1CCOCC1` was tested. Which “hERG current change (%, negative = inhibition) at 10uM” value did it give?
Its value is 10.4%.

For `CCOc1ccc2nc(NC(=O)c3ccccn3)sc2c1`, which “hERG current change (%, negative = inhibition) at 10uM” value is on record?
The value was 6.42%.

How did the “hERG current change (%, negative = inhibition) at 10uM” value turn out when `NC(=O)C1CCN(C(=O)CCCCCn2c(=O)[nH]c3ccsc3c2=O)CC1` was run?
The value was 0.397%.

With `CCCCCCN=C(C)c1c(O)n(CCCC)c(=O)[nH]c1=O` as the molecule, how does the “hERG current change (%, negative = inhibition) at 10uM” value read?
Its value is -8.21%.

With `COc1ccc(C(=O)c2nccc3ccccc23)cc1` as the molecule, how does the “hERG current change (%, negative = inhibition) at 10uM” value read?
Its value is 0.535%.

Which “hERG current change (%, negative = inhibition) at 10uM” value does the source give for `COc1ccc(NC(=S)N(CCCN2CCCC2)Cc2ccco2)cc1` here?
Its value is -39.4%.

With `CCCN1CCC(NC(=O)Nc2ccc([N+](=O)[O-])cc2)CC1` as the molecule, how does the “hERG current change (%, negative = inhibition) at 10uM” value read?
Its value is -32.2%.

Which “hERG current change (%, negative = inhibition) at 10uM” value does the source give for `O=C(CN1CCN(S(=O)(=O)c2ccc(Cl)cc2)CC1)c1ccc(O)c(O)c1` here?
Its value is -59.5%.

`CN(CC(=O)Nc1ccc(F)cc1)C(=O)COC(=O)c1cc([N+](=O)[O-])ccc1N1CCOCC1` was tested. Which “hERG current change (%, negative = inhibition) at 10uM” value did it give?
Its value is -64.3%.

Which “hERG current change (%, negative = inhibition) at 10uM” value does the source give for `Cc1ccc(NC(=S)N(CCCN2CCOCC2)Cc2ccco2)cc1` here?
The value was 4.36%.

With `O=C1N=C(N2CCN(c3ccccc3)CC2)S/C1=C/c1ccco1` as the molecule, how does the “hERG current change (%, negative = inhibition) at 10uM” value read?
Its value is -53.8%.

`O=C(CN1CCN(Cc2ccccc2)CC1)Nc1ccc(F)c(F)c1.O=C(O)C(=O)O` was tested. Which “hERG current change (%, negative = inhibition) at 10uM” value did it give?
Its value is -57.1%.

`Fc1ccc2[nH]c3c(N4CCN(C5CCCCC5)CC4)ncnc3c2c1` was tested. Which “hERG current change (%, negative = inhibition) at 10uM” value did it give?
Its value is -46.7%.

How did the “hERG current change (%, negative = inhibition) at 10uM” value turn out when `Cc1cc(C)c2c(Cn3ccnc3)cc(=O)oc2c1` was run?
The value was 1.13%.

How did the “hERG current change (%, negative = inhibition) at 10uM” value turn out when `O=C(c1ccco1)N1CCN(S(=O)(=O)c2ccc(Oc3ccccc3)cc2)CC1` was run?
Its value is -31.5%.

Which “hERG current change (%, negative = inhibition) at 10uM” value does the source give for `Cn1cccc1CC(=O)NNC(=S)NC(=O)c1ccccc1Br` here?
The value was 13.1%.

With `CCN(CC)S(=O)(=O)c1ccc(Cl)c(C(=O)Nc2cc(C)nn2-c2ccccc2)c1` as the molecule, how does the “hERG current change (%, negative = inhibition) at 10uM” value read?
The value was -26.3%.

`Cc1ccc(C)c(S(=O)(=O)Nc2ccc(C(=O)NCCc3ccccn3)cc2)c1` was tested. Which “hERG current change (%, negative = inhibition) at 10uM” value did it give?
The value was 10.2%.

For `CCc1ccc2[nH]c(=O)c(CN(CCN(CC)CC)C(=S)NCc3ccco3)cc2c1`, which “hERG current change (%, negative = inhibition) at 10uM” value is on record?
The value was -67.9%.

With `CCC1CCCCN1C(=O)Cn1c(=O)n(CCC(=O)NCc2ccco2)c(=O)c2sccc21` (stereo not shown) as the molecule, how does the “hERG current change (%, negative = inhibition) at 10uM” value read?
The value was -6.12%.

Which “hERG current change (%, negative = inhibition) at 10uM” value does the source give for `COc1ccc(N(CC(=O)Nc2ccc(F)c(F)c2)S(=O)(=O)c2c(C)n[nH]c2C)cc1` here?
The value was 18.5%.

`COCCNC(=O)C(OC(=O)C1=Cc2ccccc2OC1)C(C)C` (stereo not shown) was tested. Which “hERG current change (%, negative = inhibition) at 10uM” value did it give?
The value was 10.3%.

`COC(=O)c1cccc(NC(=O)c2cnn(C)c2)c1` was tested. Which “hERG current change (%, negative = inhibition) at 10uM” value did it give?
Its value is 15.9%.

Which “hERG current change (%, negative = inhibition) at 10uM” value does the source give for `CCCNC(=O)CCn1c(-c2ccc(C)cc2)cc(C(=O)OCC)c1C` here?
The value was -6.08%.

Which “hERG current change (%, negative = inhibition) at 10uM” value does the source give for `Cc1ccc(-c2c[n+](CC(=O)OCc3ccccc3)c3n2CCC3)cc1.[Br-]` here?
The value was -56.3%.

How did the “hERG current change (%, negative = inhibition) at 10uM” value turn out when `Cc1cccc(NC(=O)CSCC(=O)N2CCN(C(=O)c3ccco3)CC2)c1` was run?
Its value is -30.5%.

With `CCCc1c(-c2ccc(O)cc2)nn(-c2ccc(O)cc2)c1-c1ccc(O)cc1` as the molecule, how does the “hERG current change (%, negative = inhibition) at 10uM” value read?
Its value is 12.6%.

Which “hERG current change (%, negative = inhibition) at 10uM” value does the source give for `CC(=O)n1cc([C@@H]2C=C(C(=O)O)O[C@H](OCc3ccc(CO)cc3)C2)c2ccccc21` here?
The value was 0.587%.

For `CN(C)CCCn1c(N)c(S(=O)(=O)c2ccccc2)c2nc3ccccc3nc21`, which “hERG current change (%, negative = inhibition) at 10uM” value is on record?
Its value is -51.1%.
